Source: PubChem (National Center for Advancing Translational Sciences (NCATS))
DT40 TDP1 CPT = growth inhibition of DT40 Tdp1-/-;hTDP1 cells with camptothecin (screen for TDP1 inhibitors); chicken DT40 Tdp1-/-;hTDP1 cells + 20 nM CPT, ATP luminescence, 48 h; Potency, µM (highest dose often 46.2 µM), for inactives: at the top dose activity change, negative = growth inhibition, most hits filed as inhibitors; hit rate 12% among 420,000; note: nearly all actives have a fitted effect of over 55% in size
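Chicken DT40 Tdp1-/- cells stably complemented with human TDP1 were seeded at 400 cells/well in medium containing 20 nM camptothecin, exposed to pin-transferred compounds, and grown at 37 °C for at least 48 hr. Viability was read as ATP luminescence.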
ALOX12 inh = ALOX12 (human) lipoxygenase inhibition; P18054; purified 12hLO, xylenol orange hydroperoxide absorbance; Potency, µM (top dose mostly 108 µM), for inactives: at the highest dose activity change, negative = inhibition, hits mostly inhibitors; hit rate 1.1% among 580,000
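Hydroperoxide product was detected by ferrous iron/xylenol orange as the 573 to 405 nm absorbance ratio. Arachidonic acid at 40 uM (final) was turned over for 30 min at room temperature by 150 nM human 12hLO, pH 7.0 Hepes buffer, after 15 min compound preincubation.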
RORgamma inh = blocks mouse ROR gamma transcriptional activity. P51450. Drosophila S2 Gal4-RORgamma UAS-luciferase reporter, 20 h. Potency, µM (top dose mostly 53.6 µM), for inactives: at the top dose activity change, negative = inhibition, most hits filed as inhibitors. hit rate 5.4% among 310,000. AID 2551; note: nearly all actives have a fitted effect of over 60% in size
Target sequence (P51450 whole entry, looked up, the tested form may be a part): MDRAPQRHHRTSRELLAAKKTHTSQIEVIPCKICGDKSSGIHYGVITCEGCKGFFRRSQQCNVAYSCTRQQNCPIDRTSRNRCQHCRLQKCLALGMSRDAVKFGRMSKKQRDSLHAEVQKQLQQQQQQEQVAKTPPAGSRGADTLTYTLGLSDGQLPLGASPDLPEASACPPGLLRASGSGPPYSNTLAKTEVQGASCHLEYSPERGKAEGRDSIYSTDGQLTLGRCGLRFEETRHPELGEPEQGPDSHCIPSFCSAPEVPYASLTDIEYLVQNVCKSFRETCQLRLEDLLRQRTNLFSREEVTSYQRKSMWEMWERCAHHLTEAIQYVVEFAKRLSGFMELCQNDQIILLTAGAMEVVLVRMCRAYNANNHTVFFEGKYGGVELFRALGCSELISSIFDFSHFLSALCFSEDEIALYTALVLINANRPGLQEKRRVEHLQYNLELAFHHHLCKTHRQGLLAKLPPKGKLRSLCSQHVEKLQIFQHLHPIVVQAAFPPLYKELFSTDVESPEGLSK
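Schneider cells (Drosophila), stable Gal4 DBD–ROR gamma + UAS-luc; 1 hr cmpd preincubation; Cu2+ induction 700 uM final; 20 hr ambient; luminescence.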
ELG1 DNA repair = blocks ELG1-dependent DNA repair in HEK293T cells | HEK293T ELG1-luciferase reporter, luminescence, 16 h; DNA damage induced by 5-fluorouridine | Potency, µM (highest dose often 46.1 µM), for inactives: at the highest dose activity change, negative = inhibition, most hits filed as inhibitors | hit rate 2.3% among 330,000 | AID 504467; note: nearly all actives have a fitted effect of over 55% in size
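Luminescence from the luciferase reporter, measured 30 min after ONE-Glo reagent at room temperature, was the read-out. Beforehand, 2,000 cells per well were exposed for 16 hr at 37 °C to 5-fluorouridine together with compound or vehicle.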
VP16 counter = counter-screen for ROR gamma inhibitors: Gal4-VP16 reporter; hit rate 3.5% among 310,000; Potency, µM (top dose mostly 53.6 µM), for the others: top-dose activity, negative = inhibition, hits mostly inhibitors; AID 2546; Drosophila S2 Gal4-VP16 UAS-luciferase, luminescence, 20 h;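 note: Gal4-VP16 expression switched on by copper sulfate through the metallothionein promoter; nearly all actives have a fitted effect of over 50% in size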
DT40 TDP1 no CPT = qHTS for Inhibitors of human tyrosyl-DNA phosphodiesterase 1 (TDP1): qHTS in cells in absence of CPT; DT40 Tdp1-/- hTDP1 cells, no CPT, ATP luminescence, 48 h; Potency, µM (highest dose often 46.2 µM), without a hit: at the highest dose activity change, negative = growth inhibition, actives largely listed as inhibitors; hit rate 15% among 420,000; AID 686978, 2013; note: nearly all actives have a fitted effect of over 55% in size
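DT40 Tdp1-/-;hTDP1 cells, no CPT (DMSO vehicle only), 400 cells/well; compounds pin-transferred; ≥48 hr, 37 °C; CellTiter-Glo 30 min RT dark, luminescence read.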
* marks the source's active call; other numbers are inactive results; ? = inconclusive; · = not tested or not shown; [ ] = another dose, or the depositor's remark. An excerpt weighted towards active compounds, which were near 15% of everything screened. Calls come from the whole dose curve; as a rule, active = well fitted curve in the direction sought with a large enough effect; inconclusive = small, poorly fitted or top-dose-only effect, or another doubt; inactive = no such curve, though single readings can be large; an effect the other way counts as inactive or inconclusive. % is set by controls: 0 for no effect and ±100 for the full control effect; potency is the fitted concentration of half-maximal effect.

SMILES	DT40 TDP1 CPT	ALOX12 inh	RORgamma inh	ELG1 DNA repair	VP16 counter	DT40 TDP1 no CPT
COCCn1c(C)cc(C(=O)COc2nc3ccccc3nc2C)c1C	16.4µM*	-4.0%	30.7%	23.1µM*	?	14.6µM*
Cc1cn2nc(C(=O)N3CCC(NC(=O)c4cc(Cl)ccc4F)CC3)cc2c(=O)[nH]1	·	34.7%	·	·	·	·
CCCCn1c(=O)[nH]c(=O)c2c(C(=O)OCC)cc(-c3ccccn3)nc21	·	-18.5%	·	·	·	·
COc1ccc(C)cc1NC(=O)C1CC1c1ccccc1 (configuration not stated)	4.5%	0.0%	·	·	·	-1.5%
COC(=O)C1=C(C)N=C2SC=C(CC(=O)NCCc3cccs3)N2C1c1ccccc1Cl (configuration not stated)	·	57.2%	·	·	·	·
Cc1cccc(NC(=O)N(Cc2cc3cc(C)ccc3[nH]c2=O)CC2COCCO2)c1 (configuration not stated)	?	11.9%	?	11.6µM*	?	23.1µM*
CCc1ccc(C(=O)CSc2n[nH]c(-c3ccncc3)n2)cc1	-13.6%	2.4%[57.4 µM]	38.7%	0.0%	11.2µM*	-22.1%
CC(=O)c1c(C)[nH]c(C(=O)COC(=O)c2cc(C)oc2C)c1C	?	?	·	-18.0%	·	2.59µM*
CCOc1ccc(NC(=O)CCSc2ccc(C)cc2)cc1	?	-27.7%	17.5%	-5.1%	-2.9%	16.4µM*
COc1ccc(C(=O)N[C@@H]2CCC[C@@H]2C(=O)N2CCN(c3cc(C)ccc3C)CC2)cc1	·	33.9%	·	·	·	·
CCN1CC(C(=O)NCc2noc(Cc3ccccc3)n2)CCC1=O (configuration not stated)	·	11.8%	·	·	·	·
C=C1CCN([C@@H](CC(C)C)C(=O)NCc2ccc(OC)cc2)S(=O)(=O)c2ccccc21	?	-4.0%	·	·	·	23.1µM*
CC(C)(C)OC(=O)NCCCC[C@H](NC(=O)c1[nH]cnc1C(=O)Nc1ccccc1)C(=O)OC(C)(C)C	14.6µM*	5.9%	12.6µM*	?	?	23.1µM*
COc1ccc(NC(=O)c2c3c(nc4ccccc24)CCN(Cc2ccccc2)C3)c(OC)c1	16.4µM*	1.1%	2.9%	?	9.6%	?
CC(=O)C1CCCN(C(=O)c2ccc3nc(Cc4cccc(Cl)c4)oc3c2)C1 (configuration not stated)	?	4.6%	11.5%	-0.2%	0.0%	?
COC(=O)c1c(C)[nH]c(C(=O)C(C)OC(=O)c2ccc(F)cc2F)c1C (configuration not stated)	·	7.9%	·	·	·	·
O=C(Nc1ccc(Cl)cc1)C1=Cc2ccccc2OC1	?	433.5%	16.8%	?	-9.6%	23.1µM*
O=C1N(Cc2cccc(Cl)c2)C[C@@H]2C[C@@H](c3c[nH]c4ccccc34)N3CCC[C@@]123	?	?	?	-1.9%	-4.6%	14.6µM*
